“And” between values parts separate entries of the source, which are not always exact repeats. Identical values can stand only once. Records with an inconclusive call do not appear. A call without a number means that no potency is given here. The source made the active and inactive calls. Unless noted, calls come from the whole dose curve; as a rule, active = well fitted curve in the direction sought with a large enough effect; inconclusive = small, poorly fitted or top-dose-only effect, or another doubt; inactive = no such curve, though single readings can be large; an effect the other way counts as inactive or inconclusive. *1 amine or outer side, *2 acyl side, *3 side chain or, on linkers, in order; H or OH if unused. Where a SMILES comes first, the peptide text is derived from it. [ ]: non-standard residue; d: D form. X7 = O=C([C@@H](CC(O)CCl)O[*:1])[*:2]; aIle = CC[C@@H](C)[C@H](N)C(=O)O; NMeV = CN[C@H](C(=O)O)C(C)C; NMeA = CN[C@@H](C)C(=O)O; βAla = NCCC(=O)O
What was measured:
[1] = P-glycoprotein substrates identified in KB-8-5-11 adenocarcinoma cell line, qHTS therapeutic library screen (AID 1346987); note: nearly all actives have a fitted effect of over 65% in size; note: potency is the fitted concentration of half-maximal effect
In short: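 Steps: plate 500 KB-8-5-11 cells/well in DMEM + 10% FCS (colchicine removed); pin compounds in dose-response; incubate 72 h, 37 degree C, 5% CO2; add CellTiter-Glo, 5 min; read luminescence.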

[2] = test system: Zika virus NS2B-NS3 protease (unlinked complex); test: Primary screen GU Rhodamine qHTS for Zika virus inhibitors: Unlinked NS2B-NS3 protease assay (AID 1347159); note: nearly all actives have a fitted effect of over 60% in size; note: potency is the fitted concentration of half-maximal effect
In short: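 Noncovalent NS2B hydrophilic domain–NS3 protease domain complex (25 nM) preincubated 15 min at room temperature with compounds (up to 114 microM) in 10 mM Tris-HCl pH 8.0, 0.01% Tween 20; 1.5 microM Rhodamine110 substrate added, fluorescence change over 15 min fitted to Hill equation.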

[3] = test system: Zika virus NS2B-NS3 protease (linked construct); test: Primary screen NINDS Rhodamine qHTS for Zika virus inhibitors (AID 1347160); note: nearly all actives have a fitted effect of over 55% in size
In short: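 Purified linked NS2B-NS3 protease (NS2B hydrophilic domain joined to NS3 protease by flexible linker), 25 nM in 10 mM Tris-HCl pH 8.0, 0.01% Tween 20. Compounds titrated, 15 min preincubation at room temperature; 1.5 microM Rhodamine110 substrate, FITC fluorescence change over 15 min.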

[4] = target: Calcium and integrin-binding protein 1 (Homo sapiens) (UniProt Q99828); test: Primary qHTS for Identification of Calcium Integrin Binding Protein 1 (CIB1) Competitor (AID 1508620);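 note: GST tagged CIB1 binding a fluorescein labelled alphaIIb integrin peptide tracer; top concentration of the series differs between compounds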
Sequence of Calcium and integrin-binding protein 1 (Homo sapiens) (Q99828 whole entry, looked up): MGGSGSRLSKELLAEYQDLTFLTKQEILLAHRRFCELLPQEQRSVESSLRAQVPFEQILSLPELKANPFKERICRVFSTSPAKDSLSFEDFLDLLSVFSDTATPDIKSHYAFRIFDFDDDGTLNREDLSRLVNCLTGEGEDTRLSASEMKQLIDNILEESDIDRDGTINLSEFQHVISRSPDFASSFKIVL
In short: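 CIB1-GST (1 uM final) and compound incubated 15 min at room temperature before adding FITC-alphaIIb peptide tracer (100 nM final). Competition for binding read by fluorescence polarization (ex 480, em 540) after another 15 min at room temperature.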

CAOV3 = test: Primary qHTS to identify gynecologic anti-cancer compounds using libraries of approved drugs and bioactive compounds (AID 1345084); conditions: Gynecologic cancer cell panel viability, ATPlite luminescence, 48 h; series mostly up to 57.5 µM; note: nearly all actives have a fitted effect of over 55% in size; note: potency is the fitted concentration of half-maximal effect
In short: (§1)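 Luminescence from the ATPlite ATP-monitoring reagent indicates viable cell number; lower signal means cytotoxicity. Cells received compound 16 h after seeding and were exposed for 48 h across five concentrations.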

[5] = Primary redox qHTS assay for identification of artifact compounds. (AID 1845223)
In short: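 Amplex Red (25 uM) and HRP (250 mU/mL) in HBSS, with compounds for 15 min, then 250 uM DTT for 30 min, room temperature, dark. Fluorescence 525/598 nm read; normalized to DMSO and 10 uM DA3003; Hill fit.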

HeLa = test: Primary qHTS to identify gynecologic anti-cancer compounds using libraries of approved drugs and bioactive compounds (AID 1345084); conditions: Gynecologic cancer cell panel viability, ATPlite luminescence, 48 h; series mostly up to 57.5 µM; note: nearly all actives have a fitted effect of over 55% in size; note: potency is the fitted concentration of half-maximal effect
In short: as §1

JEG-3 = test: as above; conditions: Gynecologic cancer cell panel viability, ATPlite luminescence, 48 h; series mostly up to 57.5 µM
In short: as §1

[6] = qHTS Assay for Lipid Storage Modulators (AID 1519; calls by dose curve); conditions: Drosophila S3 cells, BODIPY lipid droplet/cell ratio, laser cytometry, cells loaded with oleic acid
In short: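 Cells seeded at 5,000 per well were treated with compounds over a concentration series and loaded with oleic acid (400 uM, as added). Lipid droplet fluorescence (488 nm excitation, 500-530 nm channel) was read by laser-scanning cytometry and normalized to 20 uM Triacsin C.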

[7] = P-glycoprotein substrates identified in KB-3-1 adenocarcinoma cell line, qHTS therapeutic library screen (AID 1346986); note: nearly all actives have a fitted effect of over 60% in size
In short: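 Cells seeded 500/well in DMEM/10% FCS; compounds pinned in dose-response; 72 h incubation; CellTiter-Glo added, 5 min, luminescence. KB-8-5-11 run ±tariquidar to test reversal of P-gp resistance.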

SKOV3 = test: Primary qHTS to identify gynecologic anti-cancer compounds using libraries of approved drugs and bioactive compounds (AID 1345084); conditions: Gynecologic cancer cell panel viability, ATPlite luminescence, 48 h; series mostly up to 57.5 µM; note: nearly all actives have a fitted effect of over 55% in size; note: potency is the fitted concentration of half-maximal effect
In short: as §1

[8] = target: Cytochrome P450 2C9 (Homo sapiens) (UniProt P11712); test: Cytochrome P450 family 2 subfamily C member 9 (CYP2C9) small molecule antagonists: luciferase biochemical (cell-free) qHTS assay (AID 1645842; active = well fitted curve in the direction sought with a large enough effect in the repeat runs; an effect the other way counts as inactive or inconclusive; note: nearly all actives have a fitted effect of over 55% in size)
Sequence of Cytochrome P450 2C9 (Homo sapiens) (P11712 whole entry, looked up): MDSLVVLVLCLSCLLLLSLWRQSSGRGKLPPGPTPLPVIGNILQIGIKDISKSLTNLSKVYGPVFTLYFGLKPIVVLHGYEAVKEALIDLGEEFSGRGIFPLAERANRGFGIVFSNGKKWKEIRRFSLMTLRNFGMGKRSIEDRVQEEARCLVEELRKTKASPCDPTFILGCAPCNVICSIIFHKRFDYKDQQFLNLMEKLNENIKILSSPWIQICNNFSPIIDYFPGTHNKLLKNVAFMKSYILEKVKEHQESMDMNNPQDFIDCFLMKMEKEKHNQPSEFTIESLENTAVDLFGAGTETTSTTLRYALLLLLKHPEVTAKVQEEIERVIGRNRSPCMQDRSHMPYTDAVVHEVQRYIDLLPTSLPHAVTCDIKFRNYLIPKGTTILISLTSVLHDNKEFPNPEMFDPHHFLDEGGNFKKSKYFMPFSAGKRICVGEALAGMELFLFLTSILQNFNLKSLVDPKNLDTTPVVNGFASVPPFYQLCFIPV
In short: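 Luminescence, after 20 min with luciferin detection reagent, reflected CYP2C9 turnover during a 1 h NADPH-driven reaction at 37C. Enzyme-substrate mix contained 0.4% bovine serum albumin and was preincubated with compound 10 min at room temperature.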

[9] = Cytotoxicity counterscreen for inhibitors of SARS-CoV-2 cell entry (AID 1645845; calls by dose curve; note: nearly all actives have a fitted effect of over 50% in size)
In short: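 48 h compound treatment (after 1 h preincubation), HEK293-ACE2 cells, 37 C/5% CO2; ATP luminescence endpoint; normalized to cell wells and media blanks.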

[10] = Primary qHTS to identify inhibitors of SARS-CoV-2 cell entry (AID 1645846; calls by dose curve; note: nearly all actives have a fitted effect of over 45% in size); conditions: activity change, negative = inhibition: at 57.1 µM (top of the series) unless noted
In short: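 Data are normalized to wells receiving SARS-CoV-2-S pseudoparticles and those given bald particles. Entry signal was luciferase luminescence in stable hACE2 Expi293F cells, 48 hr post-infection, after 1 hr compound pretreatment.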

[11] = qHTS drug screen for cell cycle checkpoint inhibitors in PARPi-resistant BRCA-mutant ovarian cancer cell lines. (AID 1963452; calls by dose curve); conditions: PEO1/OlaR viability, CellTiter-Glo luminescence, 96 h, stronger effect = lower value
In short: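 PEO1, PEO4 and PEO1/OlaR ovarian cancer cells, 600 per well, exposed 96 h at 37C to a dilution series. Viability read by CellTiter-Glo luminescence, normalized to DMSO and empty wells; activity summarized as Z-AUC.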

SMILES: CNc1ccc2oc(C[C@H]3O[C@@]4(CC[C@H]3C)O[C@H](C(C)C(=O)c3ccc[nH]3)[C@H](C)C[C@H]4C)nc2c1C(=O)O (stereo partly specified)
- Potency [1]: 2.06 µM (active)
- Potency [2]: 11.2 µM (active)
- Potency [3]: inactive
- Potency [4]: inactive
- Potency (CAOV3): 22.4 µM (active)

SMILES: CC(=O)OC[C@]12C[C@H](O)C(C)=C[C@H]1O[C@@H]1[C@H](O)[C@@H](OC(C)=O)[C@@]2(C)[C@]12CO2
- Potency [1]: 0.0143 µM (active)
- Potency [2]: inactive
- Potency [3]: inactive
- Potency [5]: inactive
- Potency (HeLa): 0.178 µM (active)
- Potency (JEG-3): 0.224 µM (active)

SMILES: CC1CCCC(=O)CCC/C=C/c2cc(O)cc(O)c2C(=O)O1 (stereo unspecified)
- activity change, negative = inhibition ([6]; at 57.5 µM (top of the series)): -7.32% (inactive)
- max response ([6]; measured here: cell count channel max response): 9.42%
- max response ([6]; measured here: lipid channel max response): 4.67%
- Potency [7]: inactive
- Potency [1]: inactive
- Potency [3]: inactive
- Potency [4]: inactive
- Potency (CAOV3): inactive
- Potency (JEG-3): inactive
- Potency (SKOV3): inactive

SMILES: C[N@@+]1(CC2CC2)CC[C@]23c4c5ccc(O)c4O[C@H]2C(=O)CC[C@@]3(O)[C@H]1C5
- Potency [7]: inactive
- Potency [1]: inactive
- Potency [3]: inactive
- Potency [4]: inactive
- Potency (CAOV3): inactive
- Potency (HeLa): inactive
- Potency (JEG-3): inactive

SMILES: CC(=O)OC[C@]12C[C@H](OC(=O)CC(C)C)C(C)=C[C@H]1O[C@@H]1[C@H](O)C[C@@]2(C)[C@]12CO2
- Potency [2]: inactive
- Potency [3]: inactive
- Potency [4]: inactive
- Potency [5]: inactive
- Potency (CAOV3): 4.47 µM (active)
- Potency (HeLa): 3.98 µM (active)

SMILES: CC1=CC2OC3[C@H](O)C[C@@](C)([C@]34CO4)[C@@]2(CO)[C@H](O)C1=O (stereo partly specified)
- Potency [1]: 1.46 µM (active)
- Potency [2]: inactive
- Potency [3]: inactive
- Potency [4]: inactive
- Potency [5]: inactive
- Potency (JEG-3): inactive

SMILES: CC[C@@H](C)[C@@H]1NC(=O)[C@@H]2CCCN2C(=O)[C@@H](CC(O)CCl)OC(=O)CCNC(=O)[C@H](C)N(C)C(=O)[C@H](C(C)C)N(C)C1=O (stereo partly specified) (cyclo([NMeA][βAla][X7]P[aIle][NMeV]))
- Potency [1]: inactive
- Potency [2]: inactive
- Potency [3]: inactive
- Potency [4]: inactive
- Potency (CAOV3): 3.16 µM (active)
- Potency (JEG-3): inactive

SMILES: COC1C(O)C(C)OC(OC2C(CO)O[C@@H](O[C@@H]3CC4CCC5C(CC[C@]6(C)[C@@H](C7=CC(=O)OC7)CC[C@]56O)[C@@]4(C)[C@H](OC(C)=O)C3)C(O)C2O)C1O (stereo partly specified)
- Potency [1]: 2.73 µM (active)
- Potency [2]: inactive
- Potency [3]: inactive
- Potency (HeLa): 10 µM (active)

SMILES: CC[C@@]1(O)C(=O)OCc2c1cc1n(c2=O)Cc2cc3c(OC)cccc3nc2-1
- Potency [1]: 0.805 µM (active)
- Potency [2]: inactive
- Potency [3]: inactive
- Potency (SKOV3): 0.447 µM (active)

SMILES: C=C1[C@@H](C)[C@H]2[C@H](Cc3ccccc3)NC(=O)[C@]23[C@H](OC(C)=O)/C=C/[C@](C)(O)C(=O)[C@@H](C)C/C=C/[C@H]3[C@@H]1O
- Potency [2]: inactive
- Potency [3]: inactive
- Potency [4]: inactive
- Potency [5]: inactive
- Potency (HeLa): inactive
- Potency (JEG-3): inactive

SMILES: C[C@H]1C/C=C/[C@H]2[C@@H]3O[C@]3(C)[C@@H](C)[C@H]3[C@H](Cc4ccccc4)NC(=O)[C@]32OC(=O)O/C=C/[C@@](C)(O)C1=O
- Potency [1]: 2.24 µM (active)
- Potency [2]: inactive
- Potency [4]: inactive
- Potency (SKOV3): 2 µM (active)

SMILES: C=C1[C@@H](C)C2[C@H](Cc3ccccc3)NC(=O)[C@@]23C(/C=C/C[C@H](C)C[C@@](C)(O)/C=C/[C@@H]3OC(C)=O)[C@@H]1O (stereo partly specified)
- Potency [1]: 2.91 µM (active)
- Potency [2]: inactive
- Potency [3]: inactive
- Potency [5]: inactive
- Potency (CAOV3): inactive

SMILES: Cc1sc2c(c1C)C(c1ccc(Cl)cc1)=N[C@@H](CC(N)=O)c1nnc(C)n1-2
- Potency [2]: inactive
- Potency [3]: inactive
- Potency [4]: inactive
- Potency [8]: inactive
- Potency [9]: inactive
- activity change, negative = inhibition [10]: -6.24%
- Potency [5]: inactive
- Z-AUC [11]: -0.829 (inactive) and -0.822 (inactive)
- Z-AUC ([11]; measured here: PEO1 parental Z-AUC): -0.858 and -0.588
- Z-AUC ([11]; measured here: PEO4 Z-AUC): -1.13 and -0.593
- Potency (JEG-3): inactive
- Potency (SKOV3): 0.891 µM (active)

Source: PubChem BioAssay (NCATS)
